Pf growth 48h: Primary qHTS for delayed death inhibitors of the malarial parasite plastid, 48 hour incubation | P. falciparum luciferase growth in erythrocytes, 48 h | Potency, µM (titrated, usually from 28.7 µM), without a hit: at the highest dose activity change, negative = inhibition, hits mostly inhibitors | 5.9% of 310,000 active; note: potency is the fitted concentration of half-maximal effect; % is set by controls: 0 for no effect and ±100 for the full control effect
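In quantitative HTS format, infected erythrocytes bearing luciferase-reporter parasites were treated for a single generation at 37 C. Luminescence after adding detection reagent served as the growth measure.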
HCMV inh: qHTS Assay for inhibitors of the human cytomegalovirus (HCMV); HFF cells, HCMV-luciferase reporter, 72 h; stronger effect = lower value; activity change, negative = inhibition, % at 57.5 µM; 4.5% of 410,000 active; AID 1259415, 2018; in the data active = activity change below about -60%; inconclusive = no clear call, values can overlap the other calls; inactive = above about -39%; note: % is set by controls: 0 for no effect and ±100 for the full control effect
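Cell-based, HFFs, 1000 cells/well, 16 h 37C; cpds in DMSO + HCMV-luc, MOI 1 PFU/cell; 72 h 37C; OneGlo luminescence after 5 min RT; norm. to buffer vs Salinomycin 10uM.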
Pf growth 96h: Primary qHTS for delayed death inhibitors of the malarial parasite plastid, 96 hour incubation. 6.9% of 320,000 active. P. falciparum luciferase reporter growth, 96 h. Potency, µM (series often up to 28.7 µM), inactives show at the highest dose activity change, negative = inhibition, actives largely listed as inhibitors; note: potency is the fitted concentration of half-maximal effect; % is set by controls: 0 for no effect and ±100 for the full control effect
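Two parasite generations (96 h, 37 C, 5% CO2) of compound exposure in infected erythrocytes (0.05% parasitemia, 2% hematocrit). Luciferase-reporter P. falciparum; decreased luminescence indicates inhibited growth, aimed at apicoplast-acting delayed death.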
Cycloheximide cs: Cycloheximide Counterscreen for Small Molecule Inhibitors of Shiga Toxin. cell reporter, cycloheximide protein synthesis inhibition counterscreen. AID 2314, 2010. 12% of 300,000 active. max response, %; in the data active = max response mostly above about 13%, no sharp cut-off; inactive = mostly below about 14%; note: read at 38.3 µM for the half of the compounds with a filed dose; 0% is about no effect
Shiga toxin inh: A qHTS for Small Molecule Inhibitors of Shiga Toxin; Vero cells, Shiga toxin protein synthesis inhibition reporter; inhibition, % at 38.7 µM; 9.2% of 290,000 active; in the data active = inhibition mostly above about 28%, no sharp cut-off; inactive = mostly below about 43%; note: 0% is about no effect
The depositor's hits bear a star; i = inactive; ? = inconclusive; · = no result given. Rows were chosen to be rich in hits. Some 20% of all compounds tested hit in one or more screens of this group. Unless noted, calls come from the whole dose curve; as a rule, active = well fitted inhibition curve with a large enough effect; inconclusive = small, poorly fitted or top-dose-only effect, or another doubt; inactive = no such curve, though single readings can be large or run the other way.

SMILES	Pf growth 48h	HCMV inh	Pf growth 96h	Cycloheximide cs	Shiga toxin inh
O=C(O)C(=O)/C(=C\c1cccc(Cl)c1)c1ccc2ccccc2n1	275.4%	59.6	196.0%	92.9*	110.0*
COc1ccc(C(C(=O)NCc2ccccc2)N(C(=O)c2snc(C(N)=O)c2N)c2ccccc2OC)cc1OC (stereo not given)	10.4µM*	-74.6*	-14.7%	0.4	-12.0
CCN1/C(=C\C=C(C(C)=O)C(C)=O)Sc2ccccc21	0.1%	22.6	-9.6%	18.9*	16.4
Cc1ccc(NC(=O)c2sc(Cl)nc2-c2ccccc2)cc1C	6.5%	27.3	·	-2.5	-22.3
O=C(c1cnn(C(=O)c2ccccc2)c1)c1ccccc1O	11.6%	?	11.9%	14.2	31.2
COc1ccc2c(c1OC)C(=O)OC2Nc1nc(-c2cc3ccccc3oc2=O)cs1 (stereo not given)	127.1%	37.4	i	58.6*	68.0*
Cc1ccc(Cl)cc1N1CCN(C(=O)c2cc(S(=O)(=O)N3CCC(C)CC3)cn2C)CC1	·	-12.9	·	·	·
CCn1c(C(=O)NCc2ccccc2Br)cc2oc3ccccc3c21	·	-70.7*	·	·	·
CCc1ccc(NC(=O)c2cnccn2)cc1	481.1%	17.1	-5.4%	38.2*	55.3*
Cc1cccc(NC(=O)c2cnc3sccn3c2=O)c1	159.9%	132.0	411.8%	56.0*	76.8*
Cc1nc2ccc(NC(=O)N(C(C)C)C(C)C)cc2s1	·	32.3	53.1%	34.8*	53.2*
O=S(=O)(Nc1nc2c(s1)CCCC2)c1ccc(F)cc1	25.0%	8.6	·	21.3*	54.7
Cc1ccc(/C=N/NC(=O)c2cccc(NC(=O)c3ccccc3Cl)c2)o1	-7.0%	0.0	1.17µM*	14.3	30.0
COc1ccccc1NC(=O)CN1C(=O)C(C)(C)c2ccccc21	·	3.7	·	·	·
Cc1noc2ncnc(N3CCCC(C(=O)Nc4cc(F)ccc4F)C3)c12 (stereo not given)	·	-35.9	·	·	·
CC(C)C(=O)Nc1ccccc1C(=O)OCC(=O)c1ccc2c(c1)OCCO2	82.4%	28.9	-9.9%	38.0*	63.9*
CCOC(=O)c1ccc(NC(=O)COc2ccc(CNCCO)cc2OCC)cc1	?	0.4	?	1.8	-13.6
O=C(COC(=O)c1ccccc1)Nc1ncc([N+](=O)[O-])s1	·	-8.7	·	·	·
O=S(=O)(c1cc(Br)c(Cl)s1)N1CCCC1	?	-2.9	?	-1.4	10.0
O=C(O)/C(=C\c1ccccc1)c1ccc2ccccc2c1	·	-22.1	·	·	·
COc1ccc(-c2ccc([C@H]3[C@H]4C=CC[C@@H](C)[C@@H]4C(=O)N3Cc3ccccc3)c(F)c2)cc1C	10.4µM*	27.1	?	-4.3	-6.6
Cc1cc(NC(=O)c2ccc3nc(-c4ccccc4)c(-c4ccccc4)nc3c2)no1	5.22µM*	9.9	4.65µM*	1.1	-8.7
Cc1cccc(Oc2nc3c(c(=O)n(C)c(=O)n3C)n2C)c1C	·	15.8	·	·	·
CCOC(=O)COc1coc(CN2CCN(c3ccc(F)cc3)CC2)cc1=O	5.2%	-24.3	?	-0.5	-13.4
O=S(=O)(c1ccc(S(=O)(=O)N2CCCC2)cc1)N1CCCCC1	21.4%	·	10.5%	-9.8	11.5
SMILES	Pf growth 48h	HCMV inh	Pf growth 96h	Cycloheximide cs	Shiga toxin inh
CCOC(=O)C(C(=O)OCC)C(C(=O)OCC)N1CCOCC1 (stereo not given)	·	-105.4*	0.7%	-1.0	-5.7
O=C(NCC1CCCO1)c1csc2c1CCCC2 (stereo not given)	23.4%	6.0	?	39.8*	30.9
CCn1cc(CN2CCC(n3nccc3NC(=O)c3cccc(F)c3)CC2)cn1	-0.1%	-1.3	7.1%	9.1	16.7
Cc1cccc(OCCCC(=O)NNC(=O)c2ccc(F)cc2)c1	?	-10.6	57.9%	·	·
CCOc1ccc(-c2ncncc2-c2ccc(OC)cc2)c(O)c1	7.38µM*	?	?	-4.9	-5.9
N#Cc1cn(-c2ccccc2)nc1-c1ccc2c(c1)OCCO2	141.9%	66.5	-2.4%	23.7*	63.8*
COC(=O)c1cc(O)cc(OC)c1Oc1cc(C)cc(O)c1C(=O)O	2.62µM*	-105.7*	-3.9%	-1.7	1.3
CC(Oc1ccccc1)C(=O)OCC(=O)Nc1sccc1C(N)=O (stereo not given)	-24.5%	0.0	-17.7%	·	·
CC(C)CC1NC(C(=O)O)Cc2c1[nH]c1ccccc21 (stereo not given)	-4.2%	23.6	?	-3.1	-5.5
CC(C)n1c(N2CCN(CC(=O)NCc3cccs3)CC2)nc2ccccc21	-14.8%	-13.6	?	1.7	-26.6

Screening data from PubChem BioAssay.
